Test results as given in the supplement of paper PMC6555819.

How the values were obtained:
Assay in all cases: PBM binding z-score (relative to random genomic background probes); higher = stronger binding; sequences stand for … in GC…GCGATTGACAGCGTAGAATGAAGG
[1] = tested on: FXR:RXRa (NR concentration 270 nM, RXRa partner concentration 90 nM)
Procedure, shortened: (§1)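 Scanned fluorescence from custom Agilent 4×180K protein-binding microarrays was regression-normalized. Binding z-scores use random background probes as reference. Ligand-free nuclear receptor dimers were incubated on the arrays for 1 h and detected with antibodies against each partner (one per run).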

[2] = tested on: LXRa:RXRa (NR concentration 270 nM, RXRa partner concentration 90 nM)
Procedure, shortened: as §1

[3] = tested on: LXRa homodimer (NR concentration 270 nM)
Procedure, shortened: as §1

[4] = tested on: LXRb:RXRa (NR concentration 270 nM, RXRa partner concentration 90 nM)
Procedure, shortened: as §1

[5] = tested on: LXRb homodimer (NR concentration 270 nM)
Procedure, shortened: as §1

[6] = tested on: PPARa:RXRa (NR concentration 270 nM, RXRa partner concentration 90 nM)
Procedure, shortened: as §1

[7] = tested on: PPARg:RXRa (NR concentration 180 nM, RXRa partner concentration 90 nM)
Procedure, shortened: as §1

[8] = tested on: PPARg:RXRa 270nM:90nM, anti-RXR (NR concentration 270 nM, RXRa partner concentration 90 nM)
Procedure, shortened: as §1

[9] = tested on: PPARg:RXRa 30nM:10nM, anti-RXR (NR concentration 30 nM, RXRa partner concentration 10 nM)
Procedure, shortened: as §1

[10] = tested on: PPARg:RXRa 90nM:30nM, anti-RXR (NR concentration 90 nM, RXRa partner concentration 30 nM)
Procedure, shortened: as §1

[11] = tested on: PPARg:RXRa DBDmut IVT, anti-RXR (DBD mutation: RXRa K156A/R161A, NR concentration 270 nM, RXRa partner concentration 90 nM)
Procedure, shortened: as §1

[12] = tested on: PPARg:RXRa IVT, anti-PPARg (NR concentration 270 nM, RXRa partner concentration 90 nM)
Procedure, shortened: as §1

[13] = tested on: PPARg DBDmut:RXRa IVT, anti-PPARg (DBD mutation: PPARg1 K132A/R137A, NR concentration 270 nM, RXRa partner concentration 90 nM)
Procedure, shortened: as §1

[14] = tested on: PPARg DBDmut IVT, anti-PPARg (DBD mutation: PPARg1 K132A/R137A, NR concentration 270 nM)
Procedure, shortened: as §1

[15] = tested on: PPARg homodimer (NR concentration 180 nM)
Procedure, shortened: as §1

[16] = tested on: PXR:RXRa (NR concentration 270 nM, RXRa partner concentration 90 nM)
Procedure, shortened: as §1

[17] = tested on: PXR homodimer (NR concentration 270 nM)
Procedure, shortened: as §1

[18] = tested on: RARa:RXR (NR concentration 270 nM, RXRa partner concentration 90 nM)
Procedure, shortened: as §1

[19] = tested on: RARa homodimer (NR concentration 270 nM)
Procedure, shortened: as §1

[20] = tested on: RARb:RXRa (NR concentration 270 nM, RXRa partner concentration 90 nM)
Procedure, shortened: as §1

Sequence	PBM binding z-score [1]	PBM binding z-score [2]	PBM binding z-score [3]	PBM binding z-score [4]	PBM binding z-score [5]	PBM binding z-score [6]	PBM binding z-score [7]	PBM binding z-score [8]	PBM binding z-score [9]	PBM binding z-score [10]	PBM binding z-score [11]	PBM binding z-score [12]	PBM binding z-score [13]	PBM binding z-score [14]	PBM binding z-score [15]	PBM binding z-score [16]	PBM binding z-score [17]	PBM binding z-score [18]	PBM binding z-score [19]	PBM binding z-score [20]
ATCGAAACGTCGAAGGTGAGTATACCCACCCGAA	-0.17	-0.352	-0.345	-0.738	-0.334	-0.193	0.676	-0.0479	0.0501	-0.0142	-0.927	-0.0186	0.59	0.626	-0.242	-0.502	-0.249	-0.42	0.0263	0.237
TGTCAAAGTTCAAAGGTATCGTAAGTATCCACAC	6.52	6.21	4.75	3.88	1.73	5.28	7.79	7.23	4.93	6.44	-0.2	3.95	0.81	1.08	2.53	5.14	4.92	4.95	1.12	4.91
CCTAGTAGGTCAAGGTCACACACGCTATAGGTAC	6.32	5.5	2.71	4.64	1.12	5.98	9.25	7.51	5.53	7.55	8.26	7.96	1.56	0.61	3.98	4.96	1.81	5.14	2.09	5.1
AGCTCTAGGTAACAAGTTCAGTGAAAGAGAGGAC	0.5	0.614	0.194	0.684	0.134	1.53	1.33	1.92	0.448	1.34	3.82	2.13	0.734	0.272	0.839	1.63	1.98	0.544	0.529	1.64
GGAACGAGGGCATTCGAGTTGATGGCATGGCGAT	1.48	1.27	-0.635	-0.299	-0.896	1.31	0.637	0.324	-0.665	-0.326	3	2.1	-0.485	-0.554	-0.644	3.26	1.55	0.115	-0.893	1.6
TCTTGTAAATCAAAGGTTAAGAAAGCCGAAGCCT	1.34	2.53	0.811	1.94	0.621	3.08	3.23	5.39	4.93	5.88	1.48	1.25	0.212	0.506	1.05	1.42	-0.311	2.32	0.632	1.87
CCTGCTAGGTCATTGGTCAGCTAAAGCAGCTCGC	4.06	3.07	0.559	2.13	0.108	3.56	3.71	4.63	1.79	4.05	3.86	3.73	0.135	-0.404	1.24	1.47	0.029	2.07	-0.492	3.97
TCTTGTAGATCAAAGGCTAAGAAAGCCGAAGCCT	0.284	0.0908	-0.472	-0.0772	-0.625	1.68	3.24	4.87	4.4	5.12	1.65	1.23	0.137	0.157	-0.136	-0.183	-0.625	0.0326	-0.389	0.153
CGAACGAGGGCATGCGTTGATAGCAAATGCCGAT	0.569	0.207	-0.45	0.0933	-0.834	1.12	0.923	0.579	-0.693	0.0948	2.51	1.72	-0.297	-0.501	0.165	0.344	-0.453	0.5	-0.165	1.95
AGAACGAGGGCGATGAGTTGATAGCACGGGTGGC	-0.358	-0.46	-0.764	-0.815	-0.754	-0.167	0.665	-0.212	-0.297	-0.297	0.888	0.217	-0.427	-0.338	-0.143	0.367	1.89	-0.627	-0.34	0.39
ATCGAAAGATCGAGGTGAGTATAGAGAAAGGGAA	0.0424	0.111	-0.321	-0.262	-0.23	0.469	0.553	0.362	0.533	0.418	-0.0862	1.27	0.466	0.643	-0.144	-0.176	-0.105	0.139	-0.0593	0.194
GCGACTGGGGCATCAGCACGTTACCATAACTTAA	-0.278	-0.417	-0.429	0.31	-0.932	0.476	0.927	0.64	-0.0937	0.15	3.89	3	0.00267	-0.723	-0.048	-0.493	-0.113	-0.399	-0.0529	0.327
TCATGTAGGTAAATGCTAGGTGAAAGTCCGATCT	0.737	0.46	0.144	0.503	0.151	1.33	0.723	2.1	2.88	2.6	4.15	3.44	0.811	1.12	0.796	0.502	0.512	0.568	1.39	0.378
